# Laboratory results reported in article PMC7862700, “An all-to-all approach to the identification of sequence-specific readers for epigenetic DNA modifications on cytosine”.
# Columns and labels:
# Experiment in all cases: DAPPL (digital affinity profiling via proximity ligation, sequencing); 10 mM Tris-HCl pH 7.5, 50 mM NaCl, 1 mM DTT, 4% glycerol, room temperature, 30 min; GST-TFs on glutathione beads, 16-mer random dsDNA library, 0.1% formaldehyde crosslink after washing; high values mean tight binding
# Conditions in all cases: protein: recombinant; tags: N-terminal GST; dsDNA, one strand shown
# ETV1 = ETV1 (Homo sapiens, UniProt P50549 1-477)
# ETV1, sequence (P50549 whole entry, the tested form may be a part): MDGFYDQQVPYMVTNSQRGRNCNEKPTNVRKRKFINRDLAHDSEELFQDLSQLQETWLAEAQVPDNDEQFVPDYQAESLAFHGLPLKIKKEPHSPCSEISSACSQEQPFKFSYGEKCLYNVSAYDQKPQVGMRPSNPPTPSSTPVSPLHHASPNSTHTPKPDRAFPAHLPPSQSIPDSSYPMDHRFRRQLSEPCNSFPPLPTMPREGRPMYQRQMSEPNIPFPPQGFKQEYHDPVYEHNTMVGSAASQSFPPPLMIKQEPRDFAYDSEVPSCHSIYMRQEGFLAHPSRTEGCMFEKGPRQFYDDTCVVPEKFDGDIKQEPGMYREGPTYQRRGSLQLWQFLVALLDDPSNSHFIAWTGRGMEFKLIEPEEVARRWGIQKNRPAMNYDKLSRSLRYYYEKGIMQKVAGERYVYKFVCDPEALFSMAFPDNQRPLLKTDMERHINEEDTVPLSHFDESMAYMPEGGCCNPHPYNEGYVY
# How it was run: (§1)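 Pools were built from human transcription factors expressed in yeast as GST fusions, captured on glutathione beads and DNA-barcoded, along with a tag-only sample. Incubation with 200 nmole of a 16-mer random double-stranded DNA library lasted 30 min at room temperature in Tris/NaCl/DTT/glycerol buffer, and was followed by washing, 0.1% formaldehyde crosslinking, proximity ligation, PCR amplification and Illumina NextSeq500 sequencing. Binding signal is the quotient of each hexamer's read frequency for a factor and its frequency for the tag-only sample.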
# ERF = target: T1, ERF (Homo sapiens, UniProt P50548 1-548)
# T1 sequence: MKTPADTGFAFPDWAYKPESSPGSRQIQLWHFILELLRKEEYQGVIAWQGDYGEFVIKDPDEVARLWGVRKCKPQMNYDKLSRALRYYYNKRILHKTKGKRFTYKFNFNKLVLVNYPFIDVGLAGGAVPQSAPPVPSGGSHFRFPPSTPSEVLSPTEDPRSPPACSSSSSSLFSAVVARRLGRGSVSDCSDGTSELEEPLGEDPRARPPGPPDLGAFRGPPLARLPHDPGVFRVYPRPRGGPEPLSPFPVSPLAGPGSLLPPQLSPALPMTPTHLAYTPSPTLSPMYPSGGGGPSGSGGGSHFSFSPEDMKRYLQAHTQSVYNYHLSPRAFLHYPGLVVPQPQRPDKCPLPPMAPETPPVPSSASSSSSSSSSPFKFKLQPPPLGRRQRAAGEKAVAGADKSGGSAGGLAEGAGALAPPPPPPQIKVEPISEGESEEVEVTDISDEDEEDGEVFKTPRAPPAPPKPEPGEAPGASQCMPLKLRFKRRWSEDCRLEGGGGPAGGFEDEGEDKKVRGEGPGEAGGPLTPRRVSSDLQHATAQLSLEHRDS
# How it was run: as §1
# ETV3L = target: T2, ETV3L (Homo sapiens, UniProt Q6ZN32 1-361)
# T2 sequence: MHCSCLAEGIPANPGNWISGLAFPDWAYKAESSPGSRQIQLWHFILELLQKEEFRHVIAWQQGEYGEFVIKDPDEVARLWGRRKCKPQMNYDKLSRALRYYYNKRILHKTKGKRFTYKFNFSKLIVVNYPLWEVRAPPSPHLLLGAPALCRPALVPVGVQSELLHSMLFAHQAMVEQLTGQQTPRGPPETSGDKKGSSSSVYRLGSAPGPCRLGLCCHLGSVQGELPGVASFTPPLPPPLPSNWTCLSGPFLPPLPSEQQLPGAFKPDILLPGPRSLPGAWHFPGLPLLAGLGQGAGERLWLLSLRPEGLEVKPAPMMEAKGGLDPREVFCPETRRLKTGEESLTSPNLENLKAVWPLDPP
# How it was run: as §1
# ETS2 = target: T3, ETS2 (Homo sapiens, UniProt P15036 1-469)
# T3 sequence: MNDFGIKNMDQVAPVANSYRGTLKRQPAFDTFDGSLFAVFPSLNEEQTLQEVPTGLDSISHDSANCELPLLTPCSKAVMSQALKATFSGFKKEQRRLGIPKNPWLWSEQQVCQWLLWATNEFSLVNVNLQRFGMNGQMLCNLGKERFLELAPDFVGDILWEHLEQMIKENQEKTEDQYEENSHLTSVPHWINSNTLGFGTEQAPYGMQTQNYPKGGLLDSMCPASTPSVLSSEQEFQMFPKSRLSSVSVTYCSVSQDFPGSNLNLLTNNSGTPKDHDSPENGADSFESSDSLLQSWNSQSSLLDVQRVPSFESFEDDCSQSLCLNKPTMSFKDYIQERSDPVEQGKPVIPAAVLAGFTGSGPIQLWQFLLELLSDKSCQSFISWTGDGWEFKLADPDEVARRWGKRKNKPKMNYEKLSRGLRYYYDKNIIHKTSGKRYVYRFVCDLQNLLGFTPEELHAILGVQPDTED
# How it was run: as §1
# SPDEF = target: T4, SPDEF (Homo sapiens, UniProt O95238 1-335)
# T4 sequence: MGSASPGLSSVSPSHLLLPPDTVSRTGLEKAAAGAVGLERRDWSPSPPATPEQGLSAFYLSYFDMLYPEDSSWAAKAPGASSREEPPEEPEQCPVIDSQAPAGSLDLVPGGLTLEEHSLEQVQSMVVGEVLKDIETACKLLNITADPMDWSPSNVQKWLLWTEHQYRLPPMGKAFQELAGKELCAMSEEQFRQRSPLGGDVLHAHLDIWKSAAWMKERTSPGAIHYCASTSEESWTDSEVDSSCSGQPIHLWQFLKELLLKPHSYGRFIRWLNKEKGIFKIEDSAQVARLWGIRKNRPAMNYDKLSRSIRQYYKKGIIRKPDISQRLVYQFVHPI
# How it was run: as §1
# ETV7 = target: T5, ETV7 (Homo sapiens, UniProt Q9Y603 1-341)
# T5 sequence: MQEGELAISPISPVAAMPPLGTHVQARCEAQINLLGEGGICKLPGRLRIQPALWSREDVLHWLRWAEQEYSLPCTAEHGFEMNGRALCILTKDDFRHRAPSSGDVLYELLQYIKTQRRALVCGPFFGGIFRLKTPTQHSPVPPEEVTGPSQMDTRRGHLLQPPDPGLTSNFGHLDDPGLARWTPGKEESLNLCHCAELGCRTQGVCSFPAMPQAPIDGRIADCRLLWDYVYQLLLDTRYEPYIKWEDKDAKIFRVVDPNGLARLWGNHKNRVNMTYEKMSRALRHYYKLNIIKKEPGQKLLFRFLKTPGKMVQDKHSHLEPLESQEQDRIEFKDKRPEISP
# How it was run: as §1
# ELF5 = target: T6, ELF5 (Homo sapiens, UniProt Q9UKW6-2 1-255)
# T6 sequence: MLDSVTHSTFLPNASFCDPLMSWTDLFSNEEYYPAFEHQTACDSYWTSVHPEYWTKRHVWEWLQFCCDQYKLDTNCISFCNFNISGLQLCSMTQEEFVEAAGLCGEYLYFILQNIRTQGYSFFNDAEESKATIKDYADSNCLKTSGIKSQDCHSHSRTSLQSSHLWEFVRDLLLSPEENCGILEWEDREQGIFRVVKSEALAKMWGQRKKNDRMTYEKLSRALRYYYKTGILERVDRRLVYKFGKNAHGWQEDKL
# How it was run: as §1
# ETV3 = target: T7, ETV3 (Homo sapiens, UniProt P41162-2 1-143)
# T7 sequence: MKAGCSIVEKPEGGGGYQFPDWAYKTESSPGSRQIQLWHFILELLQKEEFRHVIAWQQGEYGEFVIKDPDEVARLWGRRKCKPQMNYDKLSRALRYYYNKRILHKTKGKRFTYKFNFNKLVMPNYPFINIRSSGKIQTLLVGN
# How it was run: as §1
# ETV6 = ETV6 (Homo sapiens, UniProt P41212 1-452)
# ETV6, sequence (P41212 whole entry): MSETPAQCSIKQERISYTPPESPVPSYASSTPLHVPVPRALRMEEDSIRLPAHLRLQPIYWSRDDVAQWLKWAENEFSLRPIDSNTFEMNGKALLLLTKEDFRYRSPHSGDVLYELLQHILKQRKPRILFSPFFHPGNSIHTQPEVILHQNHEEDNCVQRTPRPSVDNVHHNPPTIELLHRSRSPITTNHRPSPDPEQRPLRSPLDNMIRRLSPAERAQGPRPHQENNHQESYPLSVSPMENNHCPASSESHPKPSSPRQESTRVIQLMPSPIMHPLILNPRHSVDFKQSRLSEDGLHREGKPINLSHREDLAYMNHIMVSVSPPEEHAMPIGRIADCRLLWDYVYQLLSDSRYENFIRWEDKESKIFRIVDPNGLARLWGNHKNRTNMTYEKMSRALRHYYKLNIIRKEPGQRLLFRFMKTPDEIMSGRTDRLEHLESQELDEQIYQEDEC
# How it was run: as §1
sequence,measurement,setting,value
GAAATA,binding signal,ETV1,"1.54 fold enrichment (6-mer frequency, TF over GST control)"
same,binding signal,ERF,"1.45 fold enrichment (6-mer frequency, TF over GST control)"
same,binding signal,ETV3L,"1.48 fold enrichment (6-mer frequency, TF over GST control)"
same,binding signal,ETS2,"1.51 fold enrichment (6-mer frequency, TF over GST control)"
same,binding signal,SPDEF,"1.52 fold enrichment (6-mer frequency, TF over GST control)"
same,binding signal,ETV7,"1.6 fold enrichment (6-mer frequency, TF over GST control)"
same,binding signal,ELF5,"1.73 fold enrichment (6-mer frequency, TF over GST control)"
same,binding signal,ETV3,"1.54 fold enrichment (6-mer frequency, TF over GST control)"
same,binding signal,ETV6,"1.75 fold enrichment (6-mer frequency, TF over GST control)"
